# Screening data from PubChem.
# Shh pathway inh – blocks Sonic Hedgehog signaling; Shh-LIGHT2 Gli-luciferase reporter, 30 h; inhibition, % (concentration not given with the values); actives 2.1% (n = 22,000);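 active = mean inhibition across valid replicates above about 65%, limit read from the data; inconclusive = mean under the limit, yet half or more replicates past it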;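 also: pathway switched on by Shh-conditioned medium diluted 1 in 25 in low serum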
# MITF inh – blocks MITF activity. TRPM1 promoter luciferase, luminescence, 24 h. inhibition, % (no concentration beside the values). actives 0.28% (n = 37,000). AID 2240; in the data active = inhibition above about 85%; inconclusive = no clear call, values can overlap the other calls; inactive = below about 68%;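 also: human melanocyte line stably carrying TRPM1 promoter luciferase reporter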
# NOMO-1 viab – STK33 inhibitor candidate reducing NOMO-1 cell viability; NOMO-1 AML viability, CellTiter-Glo luminescence, 72 h; actives 7.5% (n = 37,000); inhibition, % (test concentration not listed); in the data active = inhibition above about 80%; inconclusive = no clear call, values can overlap the other calls
# * = called active by the depositor; ? = inconclusive; nt = not tested or not shown. Sampled rows, rich in hits. Any-hit rate of the full collection: about 7.8%.
SMILES,Shh pathway inh,MITF inh,NOMO-1 viab
C[C@@H]1CCCCO[C@@H](CN(C)Cc2ccc(C(=O)Nc3ccccc3N)cc2)[C@@H](C)CN([C@H](C)CO)C(=O)c2cc(NS(=O)(=O)c3ccc(F)cc3)ccc2O1,nt,34,141*
CC(C)(C)C1CCc2c(sc(NC(=S)NC(=O)c3cc4ccccc4o3)c2C(N)=O)C1 (stereo unspecified),nt,-4,17
O=C(/C=C/c1ccc(O)cc1)c1ccc(O)cc1O,10,-78,57
C[C@H](CO)N1C[C@H](C)[C@H](CN(C)C(=O)Nc2ccc(C(F)(F)F)cc2)Oc2c(NC(=O)c3nc4ccccc4s3)cccc2C1=O,?,-6,104*
C[C@@H]1CN([C@H](C)CO)C(=O)c2cccc(NC(=O)Nc3ccccc3)c2O[C@H]1CN(C)Cc1ccc(Oc2ccccc2)cc1,-14,11,23
Cc1ccc(S(=O)(=O)N(C)C[C@H]2Oc3c(NC(=O)Nc4ccc(F)cc4)cccc3C(=O)N([C@@H](C)CO)C[C@@H]2C)cc1,6,-16,35
C[C@H]1CN([C@@H](C)CO)C(=O)c2cccc(NC(=O)Nc3ccc(C(F)(F)F)cc3)c2O[C@@H]1CN(C)Cc1ccc(-c2ccccc2)cc1,-23,14,85*
N#CC1CN(CCc2ccccc2)CN(CCc2ccccc2)C1,69*,19,111*
C[C@H]1CN([C@@H](C)CO)C(=O)c2cc(NC(=O)Nc3ccc(C(F)(F)F)cc3)ccc2O[C@H]1CN(C)Cc1ccc(C(F)(F)F)cc1,-23,33,115*
COC(=O)c1ccc(Cl)c(NC(=O)CN(c2cccc(Cl)c2)S(C)(=O)=O)c1,nt,25,129*
Cc1cc(C)c(C)c(OCC(=O)NCc2cccnc2)c1,nt,14,31
COC(=O)c1ccc(NC(=O)COc2cccc3ccccc23)cc1,48,16,6
COc1cccc(NC(=O)CSc2nc3ccccc3c(=O)n2-c2cccc(C(F)(F)F)c2)c1,nt,18,50
COc1cc(C(=O)Nc2ccc(Oc3ncnc4sc(C)c(C)c34)cc2)cc(OC)c1OC,nt,12,21
O=C(O)CCC(=O)Nc1cccc(C(F)(F)F)c1,nt,7,-20
COc1ccccc1N1CCN(CCCCNC(=O)c2ccc(-c3ccc(C(C)=O)cc3)cc2)CC1,92*,4,34
Cc1ccc(-c2nc3ccccc3[nH]2)cc1NC(=O)COc1ccccc1[N+](=O)[O-],nt,86*,119*
C[C@@H]1CCCCO[C@@H](CN(C)Cc2ccccc2)[C@@H](C)CN([C@H](C)CO)C(=O)c2cc(NS(=O)(=O)c3ccc(Cl)cc3)ccc2O1,24,5,40
CCN(CC(=O)Nc1cccc2ccccc12)S(=O)(=O)c1ccc2ccccc2c1,nt,-8,-5
CSc1nc(C)nc(N/C=C(\C#N)S(=O)(=O)c2ccc(C)cc2)n1,nt,-9,24
O=C(NCCCN1CCOCC1)c1cnn2c(C(F)(F)F)cc(-c3ccccc3)nc12,nt,-27,15
Cc1cc(C)c(OCC(=O)Nc2ccc3oc(-c4cncc(Br)c4)nc3c2)c(Cl)c1,nt,-80,-12
COc1ccc(OC)c(NC(=O)CSc2nnnn2-c2ccccc2)c1,nt,0,10
COC(=O)C(C)Sc1ncnc2scc(-c3ccc(Cl)cc3)c12 (stereo unspecified),nt,22,-15
CCCCCC[C@H](O)/C=C/CC1C(=O)CC[C@H](O)C1=O (stereo partly specified),-33,-11,2
SMILES,Shh pathway inh,MITF inh,NOMO-1 viab
Cc1ccccc1-c1nc2cc(NC(=O)COc3ccc(Cl)cc3)ccc2o1,nt,-45,19
COC(=O)c1c(-c2ccccc2)csc1NC(=O)C1CCCCC1C(=O)O (stereo unspecified),nt,-53,-1
Cc1ccc(S(=O)(=O)Nc2ccc3c(c2)CC(=O)N([C@@H](C)CO)C[C@H](C)[C@@H](CN(C)Cc2ccccc2)O3)cc1,-6,-2,91*
COc1ccc(NC(=O)C(C)Oc2ccccc2C)c([N+](=O)[O-])c1 (stereo unspecified),nt,-17,14
C=C1C(=O)O[C@@H]2C[C@H](C)[C@@]3(O)C[C@H](O)[C@@](C)(C[C@@H](OC(=O)C(C)C)[C@@H]12)O3,17,-11,119*
CCOC(=O)c1nnn2c1nc(Sc1nc3ccccc3o1)c1ccccc12,-1,16,116*
COc1ccc(NC(=O)Nc2cccc3c2O[C@H](CN(C)S(=O)(=O)c2ccc(C)cc2)[C@H](C)CN([C@H](C)CO)C3=O)cc1,15,-29,25
N#CCCN(CC1CCCO1)C(=S)NC1CC2C=CC1C2 (stereo unspecified),-7,-33,21
